Assay outcomes deposited in PubChem by National Center for Advancing Translational Sciences (NCATS).
Most compounds without a hit are left out; they make up all but 17% or so of the library.
HT1080-NT tox = kills 2HG-producing HT-1080-NT fibrosarcoma cells. HT-1080-NT fibrosarcoma viability, CellTiter-Glo ATP luminescence, 48 h. Potency, µM (series often up to 46.1 µM), inactives show at the highest dose activity, negative = less viability, usual class: cytotoxic. actives 1.6% (n = 360,000). AID 686970;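 also: NT is the 2HG producing partner of a matched IDH1 knockdown line; 0% = DMSO-treated cells and -100% = media-only wells without cells; nearly all actives have a fitted effect of over 55% in size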
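Fibrosarcoma NT cells, 750 per well in 5% FBS RPMI, were exposed to compound for 48 hours. Viability: CellTiter-Glo luminescence.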
HepG2 viability = kills HepG2 cells in TGF-b inhibitor counter-screen | HepG2 CAGA-GFP viability, ATP luminescence, 18 h | Potency, µM (titrated, usually from 46.1 µM), inactives show at the top dose activity change, negative = cytotoxicity, hits mostly cytotoxic | actives 0.76% (n = 410,000)
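CellTiter-Glo luminescence gave cytotoxicity after 18 hours at 37 degrees C. The cells were HepG2 CAGA-GFP in 1% FBS DMEM, stimulated with 500 pg/mL TGF-beta after compound addition. %Activity was normalised to no-cell wells (complete cell-killing) and DMSO (no toxicity), and curves were fitted and classified.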
HT1080 IDH1KD tx = toxicity to HT-1080 IDH1 knockdown cells (counter line) | Potency, µM (titrated, usually from 46.1 µM), for inactives: at the highest dose activity, negative = toxicity, most hits filed as cytotoxic | actives 2% (n = 360,000) | AID 686971 | HT-1080 IDH1 knockdown viability, ATP luminescence, 48 h;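 also: 0% = DMSO wells and -100% = cell-free medium wells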
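HT-1080-IDH1KD cells (IDH1 knocked down), 750/well in RPMI with 5% FBS, treated with compound 48 h at 37 degrees C. Viability by CellTiter-Glo luminescence, normalised to DMSO and no-cell wells; concentration-response curves classed.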
TGFb inhibitor = TGF-b pathway inhibition; HepG2 CAGA-GFP TGF-b/SMAD3 reporter, GFP fluorescence, 18 h; TGF-beta stimulated, 500 pg/mL final; Potency, µM (titrated, usually from 46.1 µM), without a hit: at the highest dose activity, negative = inhibition, actives largely listed as inhibitors; actives 1.2% (n = 410,000); AID 588855; also: % is scaled to controls: 0 for no effect and ±100 for the full control effect; nearly all actives have a fitted effect of over 65% in size
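HEPG2 CAGA-GFP reporter cells (1000/well, DMEM with 1% FBS) received compounds, then recombinant TGF-beta at 500 pg/mL final for 18 hours at 37 degrees C. Per-cell GFP summed per well was normalised to unstimulated and stimulated DMSO controls before curve fitting.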
DT40 TDP1 CPT = DT40-hTDP1 cell growth loss with CPT | chicken DT40 Tdp1-/-;hTDP1 cells + 20 nM CPT, ATP luminescence, 48 h | AID 686979 | actives 12% (n = 420,000) | Potency, µM (top dose mostly 46.2 µM), for the others: at the top dose activity change, negative = growth inhibition, hits mostly inhibitors; also: % is scaled to controls: 0 for no effect and ±100 for the full control effect; nearly all actives have a fitted effect of over 55% in size
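Chicken DT40 Tdp1-/- cells stably complemented with human TDP1 were seeded at 400 cells/well in medium containing 20 nM camptothecin, exposed to pin-transferred compounds, and grown at 37 °C for at least 48 hr. Viability was read as ATP luminescence.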
TDP1 cell noCPT = qHTS for Inhibitors of human tyrosyl-DNA phosphodiesterase 1 (TDP1): qHTS in cells in absence of CPT; Potency, µM (series often up to 46.2 µM), for the others: top-dose activity change, negative = growth inhibition, usual class: inhibitors; actives 15% (n = 420,000); DT40 Tdp1-/- hTDP1 cells, no CPT, ATP luminescence, 48 h; also: % is scaled to controls: 0 for no effect and ±100 for the full control effect; nearly all actives have a fitted effect of over 55% in size
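DT40 Tdp1-/-;hTDP1 cells, no CPT (DMSO vehicle only), 400 cells/well; compounds pin-transferred; ≥48 hr, 37 °C; CellTiter-Glo 30 min RT dark, luminescence read.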
* marks the source's active call; other numbers are inactive results; ? = inconclusive; · = no result shown; [ ] = another dose, or the depositor's remark. Calls follow the shape of the dose curve; as a rule, active = well fitted curve in the direction sought with a large enough effect; inconclusive = small, poorly fitted or top-dose-only effect, or another doubt; inactive = no such curve, though single readings can be large; an effect the other way counts as inactive or inconclusive. Potency is read from the fitted curve at half-maximal effect.

SMILES | HT1080-NT tox | HepG2 viability | HT1080 IDH1KD tx | TGFb inhibitor | DT40 TDP1 CPT | TDP1 cell noCPT
Cc1ccccc1C(=O)c1ccc2c(c1)n(C)c(=O)n2C | -1% | -5% | ? | 18% | ? | -28%
CCCN1Cc2cc(OC)ccc2-c2ccccc2S1(=O)=O | -1% | -26% | -3% | ? | -14% | -12%
Cc1ccc(-c2cc(C(=O)OCC(=O)c3ccccc3)c3cccc(Cl)c3n2)cc1 | · | -2% | · | 11% | ? | 6.5µM*
CC(NC(=O)c1cc(S(=O)(=O)N2CCOCC2)cn1C)c1ccccc1 (stereo not drawn) | 6% | -28% | 4% | -18% | 16% | 6%
NC(=O)CC(NC(=O)c1ccc(Br)cc1)c1ccc(N2CCCCCC2)c([N+](=O)[O-])c1 (stereo not drawn) | -23% | -13% | -3% | ? | 16µM* | 16µM*
CN(C)c1ncc2nc(-c3cccs3)c(=O)n(CCC#N)c2n1 | · | · | · | · | -4% | -11%
CCN(CC)S(=O)(=O)c1cc(C(=O)N2CCc3ccccc32)ccc1Cl | ? | -31% | ? | ? | ? | 9.2µM*
COc1cccc(-c2nc(CS(=O)(=O)CC(=O)Nc3c(C)cc(C)cc3C)c(C)o2)c1 | · | -79% | · | 10µM* | 18µM* | 23µM*
O=C(Nc1cc(C(F)(F)F)ccc1-n1cncn1)c1ccc(Br)cc1 | -12% | -14% | -18% | 0% | 0% | -19%
O=C(NCC1CCOCC1)c1cc(COc2ccc(F)cc2F)on1 | 16% | -1% | -5% | 13% | -15% | -16%
O=C(CCl)N=c1sccn1Cc1cccc2ccccc12 | ? | -111% | 18µM* | ? | 4.6µM* | 2.6µM*
COc1cc(/C=N/NC(=O)c2cccc(C(=O)N/N=C/c3ccc(O)c(OC)c3)n2)ccc1O | 0% | 3% | -16% | 5% | 0% | -17%
CCCCOc1cccc(C(=O)Nc2ccc(S(=O)(=O)Nc3cc(C)on3)cc2)c1 | -29% | 0% | -15% | 21% | 19% | 6%
Cc1ccc2nc(SCC(=O)N3CCOc4ccc(CN5C[C@@H](C)O[C@@H](C)C5)cc4C3)[nH]c2c1 | · | · | · | · | -6%[9.04 µM] | ?
CCn1c(-c2ccc(N)cc2)nc2ccccc21 | 1% | -40% | 2% | -28% | 2% | 2%
COc1ccc(C)cc1NC(=O)NC1CCN(Cc2ccccc2)CC1 | -2% | -54% | 5% | -11% | 23µM* | ?
O=C(c1ccc(Cl)c(Cl)c1)N1CCC(=O)N(C(COCc2cccc(C(F)(F)F)c2)Cc2ccccc2)CC1 (stereo not drawn) | ? | -27% | ? | ? | ? | ?
CC(C)[C@@H]1O[C@H](CCc2ccccc2)CC2=C1C(=O)OC(C)(C)O2 | -12% | · | -22% | · | 15µM* | 15µM*
COc1ccc(/C=C/C(=O)NCC(=O)N/N=C/c2cc(Br)ccc2OCc2ccccc2)cc1 | ? | -30% | -15%[9.24 µM] | -6% | ? | ?
O=C(OCC(=O)C12CC3CC(CC(C3)C1)C2)c1ccccc1O | -1% | -21% | 10% | 4% | ? | ?
COc1ccc(NS(=O)(=O)c2ccc(NC(=O)Cc3cccs3)cc2)cc1 | -14% | -23% | -20% | ? | ? | 15µM*
CCN(Cc1ccc(O)cc1)CC1CCCN(CCc2cccc(F)c2)C1 (stereo not drawn) | ? | -30% | ? | 9% | 16µM* | ?
COc1cccc(N2CCN(C(=O)c3ccc4c(Cl)c5c(nc4c3)CCCC5)CC2)c1 | · | -48% | · | 11µM* | 21µM* | 21µM*
COc1ccc2c(c1)CC/C(=C\Nc1ccc3c(c1)OCO3)C2=O | ? | -33% | 5%[9.24 µM] | 1% | 15µM* | ?
COc1ccc(-c2cnn(C3CCS(=O)(=O)C3)c2N)cc1 (stereo not drawn) | 7% | 0% | 12% | -2% | -4% | -23%
SMILES | HT1080-NT tox | HepG2 viability | HT1080 IDH1KD tx | TGFb inhibitor | DT40 TDP1 CPT | TDP1 cell noCPT
CC(=O)Nc1ccc(NC(=O)CC2(CC(=O)N3CCOCC3)CCCC2)cc1 | 1% | 10% | 1% | 20% | 7% | -21%
Cc1nn(-c2ccccc2)c(C)c1C(=O)OCC(=O)Nc1ccccc1C(F)(F)F | -9%[9.24 µM] | -16% | -9% | -9% | ? | ?
COc1ccc(N2CCN(C(=O)C(=O)c3cn(CC(=O)N4CCCC4)c4ccccc34)CC2)cc1 | -12% | -3% | -17% | -6% | 21µM* | ?
COc1ccc2c(c1)OCC(Cc1ccc(OC)c(OC(C)=O)c1)C2=O (stereo not drawn) | · | · | · | · | 0.65µM* | 0.65µM*
Cc1c(Cl)cccc1-n1ncc(C(=O)NC2CCCCC2)c1C1CCN(C(=O)OC(C)(C)C)CC1 | · | -12% | · | -8% | ? | ?
Cc1cnc(-n2ncc(C(=O)N(C)CCc3ccccn3)c2-c2cccs2)nc1-c1ccc(F)cc1 | · | · | · | · | -14%[9.04 µM] | 12µM*
CSc1cccc(NC(=O)CN(C)S(=O)(=O)c2ccc(C)cc2)c1 | -11% | 1% | -2% | ? | ? | 16µM*
Cc1cc(=O)[nH]c(SCC(=O)Nc2cccc3ccccc23)c1C#N | ? | -25% | ? | ? | -18% | -1%
CCN1C(=O)[C@@H]2[C@@H](c3ccc(SC4CCCCC4)cc3)N3CCCC[C@@]3(C(=O)OC)[C@@H]2C1=O | 0% | -27% | -1% | ? | ? | ?
Cc1cc(C)cc(Nc2ncc3c(n2)CC(c2ccco2)CC3=O)c1 (stereo not drawn) | -11% | 0% | 3% | 9% | ? | ?
Cc1ccc(OC(=O)c2ccncc2)c(C)c1 | 14% | 3% | 14% | 2% | 1% | 2%
COc1ccccc1N1CCN(C(=O)Cn2ncc3c2-c2cc(C)ccc2OC3)CC1 | · | -7% | · | -20% | 26µM* | 21µM*
Cc1ccc(C)c(N2CCN(C(=O)c3cc(S(=O)(=O)N4CCCC4)cn3C)CC2)c1 | -5% | -46% | -1% | ? | 18µM* | 21µM*
OCCC1CN(Cc2nc(-c3ccccc3)cs2)CCN1Cc1ccc(F)cc1 (stereo not drawn) | -23% | 8% | -17% | 26% | 23µM* | 16µM*
